Data taken from the supplement of paper PMC10849652.
Targets with a hit are over-represented here; the source holds about 7,900 in all. About 0.6% of all pairs of compound and target were hits.

Chain of UniProt Q9NZN8 (Q9NZN8 whole entry, looked up): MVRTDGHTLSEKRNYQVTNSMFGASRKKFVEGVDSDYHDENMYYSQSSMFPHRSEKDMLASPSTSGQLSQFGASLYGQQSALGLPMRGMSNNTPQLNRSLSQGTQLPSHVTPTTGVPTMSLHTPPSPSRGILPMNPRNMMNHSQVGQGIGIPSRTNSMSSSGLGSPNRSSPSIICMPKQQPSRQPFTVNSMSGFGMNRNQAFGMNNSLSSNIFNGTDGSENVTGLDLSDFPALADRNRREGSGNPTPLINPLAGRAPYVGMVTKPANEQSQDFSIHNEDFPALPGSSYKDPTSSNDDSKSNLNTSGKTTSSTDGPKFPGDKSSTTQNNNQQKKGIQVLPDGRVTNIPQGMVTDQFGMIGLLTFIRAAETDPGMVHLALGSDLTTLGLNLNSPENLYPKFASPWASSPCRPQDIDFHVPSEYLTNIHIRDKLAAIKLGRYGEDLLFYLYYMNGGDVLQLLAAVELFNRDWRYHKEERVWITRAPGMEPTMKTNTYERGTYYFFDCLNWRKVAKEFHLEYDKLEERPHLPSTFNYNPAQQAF
Chain of UniProt P86791 (P86791 whole entry, looked up): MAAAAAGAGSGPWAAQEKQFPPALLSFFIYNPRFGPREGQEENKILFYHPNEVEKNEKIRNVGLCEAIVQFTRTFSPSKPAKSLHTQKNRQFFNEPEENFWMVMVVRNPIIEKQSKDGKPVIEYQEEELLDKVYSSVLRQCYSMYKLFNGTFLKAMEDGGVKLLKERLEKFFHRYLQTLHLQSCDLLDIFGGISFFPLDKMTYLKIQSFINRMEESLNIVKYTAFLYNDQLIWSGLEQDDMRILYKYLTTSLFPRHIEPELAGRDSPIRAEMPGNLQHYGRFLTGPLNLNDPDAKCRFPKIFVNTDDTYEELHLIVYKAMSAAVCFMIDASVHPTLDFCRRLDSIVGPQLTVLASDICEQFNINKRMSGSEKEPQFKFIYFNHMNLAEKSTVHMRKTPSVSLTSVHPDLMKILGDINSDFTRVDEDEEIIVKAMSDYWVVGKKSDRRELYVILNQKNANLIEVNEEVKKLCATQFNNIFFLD
Chain of UniProt P48509 (P48509 whole entry, looked up): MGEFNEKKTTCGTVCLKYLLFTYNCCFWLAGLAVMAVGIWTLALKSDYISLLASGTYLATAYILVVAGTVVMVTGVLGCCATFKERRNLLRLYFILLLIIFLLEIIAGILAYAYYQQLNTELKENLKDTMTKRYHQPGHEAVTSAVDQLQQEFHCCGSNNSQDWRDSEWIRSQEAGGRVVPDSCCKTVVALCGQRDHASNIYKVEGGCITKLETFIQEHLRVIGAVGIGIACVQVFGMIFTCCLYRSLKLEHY
Chain of UniProt Q96JB5 (Q96JB5 whole entry, looked up): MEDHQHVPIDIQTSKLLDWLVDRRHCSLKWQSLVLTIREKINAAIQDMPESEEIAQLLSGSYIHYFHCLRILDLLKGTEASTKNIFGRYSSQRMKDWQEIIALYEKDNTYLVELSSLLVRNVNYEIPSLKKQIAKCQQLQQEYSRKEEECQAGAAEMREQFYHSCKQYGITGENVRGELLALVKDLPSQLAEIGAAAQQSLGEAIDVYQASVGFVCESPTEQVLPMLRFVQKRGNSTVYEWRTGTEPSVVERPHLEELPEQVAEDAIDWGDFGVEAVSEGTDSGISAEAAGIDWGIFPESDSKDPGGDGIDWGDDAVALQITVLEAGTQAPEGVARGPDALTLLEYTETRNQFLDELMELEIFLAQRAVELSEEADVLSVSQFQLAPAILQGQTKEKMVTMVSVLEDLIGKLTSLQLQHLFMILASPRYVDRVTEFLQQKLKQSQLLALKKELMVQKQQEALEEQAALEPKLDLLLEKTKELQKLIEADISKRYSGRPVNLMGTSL
Chain of UniProt Q01459 (Q01459 whole entry, looked up): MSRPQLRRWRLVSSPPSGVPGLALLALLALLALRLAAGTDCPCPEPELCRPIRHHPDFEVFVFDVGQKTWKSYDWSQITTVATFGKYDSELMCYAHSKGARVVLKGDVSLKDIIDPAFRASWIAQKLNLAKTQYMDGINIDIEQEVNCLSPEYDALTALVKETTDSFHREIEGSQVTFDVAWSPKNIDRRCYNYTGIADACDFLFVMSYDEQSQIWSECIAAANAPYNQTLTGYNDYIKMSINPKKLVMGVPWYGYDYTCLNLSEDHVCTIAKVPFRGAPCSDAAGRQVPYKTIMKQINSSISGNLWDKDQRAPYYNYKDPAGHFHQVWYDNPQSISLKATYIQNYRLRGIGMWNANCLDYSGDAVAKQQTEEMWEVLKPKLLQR
Chain of UniProt Q9Y646 (Q9Y646 whole entry, looked up): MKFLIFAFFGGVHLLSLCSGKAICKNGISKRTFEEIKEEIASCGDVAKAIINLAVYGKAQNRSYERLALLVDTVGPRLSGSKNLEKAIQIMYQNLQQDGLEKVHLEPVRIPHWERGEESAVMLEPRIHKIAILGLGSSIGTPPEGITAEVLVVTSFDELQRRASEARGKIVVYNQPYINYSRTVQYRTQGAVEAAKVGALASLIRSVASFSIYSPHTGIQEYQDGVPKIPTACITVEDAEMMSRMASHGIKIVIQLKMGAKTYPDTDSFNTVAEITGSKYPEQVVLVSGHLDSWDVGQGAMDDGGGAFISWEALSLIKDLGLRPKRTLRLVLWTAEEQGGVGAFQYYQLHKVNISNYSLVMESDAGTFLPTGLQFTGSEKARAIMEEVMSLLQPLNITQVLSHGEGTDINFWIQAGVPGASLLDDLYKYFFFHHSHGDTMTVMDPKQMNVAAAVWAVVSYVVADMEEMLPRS
Chain of UniProt Q8N1A6 (Q8N1A6 whole entry, looked up): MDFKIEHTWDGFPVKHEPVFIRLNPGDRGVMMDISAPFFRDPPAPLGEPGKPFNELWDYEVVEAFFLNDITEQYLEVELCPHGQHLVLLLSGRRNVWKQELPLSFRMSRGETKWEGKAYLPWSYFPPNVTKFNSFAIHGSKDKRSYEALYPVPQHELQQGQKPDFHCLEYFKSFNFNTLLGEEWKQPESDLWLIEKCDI
Chain of UniProt Q99627 (Q99627 whole entry, looked up): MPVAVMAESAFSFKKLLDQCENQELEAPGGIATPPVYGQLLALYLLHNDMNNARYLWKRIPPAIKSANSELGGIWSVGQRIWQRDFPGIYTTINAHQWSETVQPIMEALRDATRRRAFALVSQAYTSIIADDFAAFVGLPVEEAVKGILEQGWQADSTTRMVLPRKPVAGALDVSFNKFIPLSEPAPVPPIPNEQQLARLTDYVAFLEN
Chain of UniProt P46108 (P46108 whole entry, looked up): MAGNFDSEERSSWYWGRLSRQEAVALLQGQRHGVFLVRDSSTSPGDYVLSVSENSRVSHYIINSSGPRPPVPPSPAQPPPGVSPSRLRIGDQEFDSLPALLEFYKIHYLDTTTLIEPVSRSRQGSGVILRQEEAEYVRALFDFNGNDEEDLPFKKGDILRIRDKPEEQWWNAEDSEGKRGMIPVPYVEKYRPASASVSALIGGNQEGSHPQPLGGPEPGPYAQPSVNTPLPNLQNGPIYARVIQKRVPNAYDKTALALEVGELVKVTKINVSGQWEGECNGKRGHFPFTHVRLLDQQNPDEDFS
Chain of UniProt O75909 (O75909 whole entry, looked up): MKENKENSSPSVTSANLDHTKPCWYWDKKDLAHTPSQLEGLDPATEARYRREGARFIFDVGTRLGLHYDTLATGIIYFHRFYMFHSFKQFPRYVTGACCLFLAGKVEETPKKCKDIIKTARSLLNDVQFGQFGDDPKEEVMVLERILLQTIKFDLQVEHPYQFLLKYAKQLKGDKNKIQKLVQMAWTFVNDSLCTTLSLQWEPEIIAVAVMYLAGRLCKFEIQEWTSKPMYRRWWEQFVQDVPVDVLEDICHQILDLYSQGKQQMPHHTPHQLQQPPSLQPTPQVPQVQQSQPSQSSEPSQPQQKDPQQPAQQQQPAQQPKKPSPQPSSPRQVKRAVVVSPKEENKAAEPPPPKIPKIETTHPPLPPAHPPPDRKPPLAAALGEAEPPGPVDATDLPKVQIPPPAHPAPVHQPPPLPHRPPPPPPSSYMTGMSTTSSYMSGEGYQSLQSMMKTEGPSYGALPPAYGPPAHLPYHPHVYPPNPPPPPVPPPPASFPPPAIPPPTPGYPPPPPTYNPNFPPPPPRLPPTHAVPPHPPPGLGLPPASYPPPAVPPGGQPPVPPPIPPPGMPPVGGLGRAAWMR
Chain of UniProt P35520 (P35520 whole entry, looked up): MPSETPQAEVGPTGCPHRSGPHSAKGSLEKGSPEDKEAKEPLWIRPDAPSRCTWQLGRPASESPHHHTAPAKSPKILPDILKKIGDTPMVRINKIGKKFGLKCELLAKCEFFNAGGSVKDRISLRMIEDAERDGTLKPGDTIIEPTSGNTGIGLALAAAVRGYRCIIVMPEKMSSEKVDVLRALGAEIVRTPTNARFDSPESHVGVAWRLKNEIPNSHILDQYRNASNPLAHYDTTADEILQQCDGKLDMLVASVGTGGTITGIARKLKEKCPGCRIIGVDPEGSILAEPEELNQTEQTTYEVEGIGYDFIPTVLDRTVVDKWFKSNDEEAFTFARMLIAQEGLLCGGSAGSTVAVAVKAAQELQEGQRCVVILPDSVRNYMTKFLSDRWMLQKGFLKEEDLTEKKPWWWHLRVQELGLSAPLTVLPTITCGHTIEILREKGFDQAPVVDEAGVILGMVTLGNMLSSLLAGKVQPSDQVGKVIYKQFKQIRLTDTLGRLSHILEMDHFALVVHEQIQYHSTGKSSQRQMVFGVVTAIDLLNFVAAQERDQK
Chain of UniProt P41208 (P41208 whole entry, looked up): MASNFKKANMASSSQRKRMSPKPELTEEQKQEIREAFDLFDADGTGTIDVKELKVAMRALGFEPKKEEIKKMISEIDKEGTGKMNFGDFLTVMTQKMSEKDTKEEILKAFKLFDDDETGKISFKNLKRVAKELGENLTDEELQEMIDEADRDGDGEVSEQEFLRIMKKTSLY
Chain of UniProt P20674 (P20674 whole entry, looked up): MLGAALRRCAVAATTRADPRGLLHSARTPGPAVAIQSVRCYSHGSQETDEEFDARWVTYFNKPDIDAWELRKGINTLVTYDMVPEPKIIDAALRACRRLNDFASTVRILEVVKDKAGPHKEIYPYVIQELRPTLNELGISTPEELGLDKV
Chain of UniProt P14854 (P14854 whole entry, looked up): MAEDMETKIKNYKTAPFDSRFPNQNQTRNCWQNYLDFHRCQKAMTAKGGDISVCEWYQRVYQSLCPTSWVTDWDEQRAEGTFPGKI

These targets were tested with Cn1cc(-c2ccc3nnc(C(F)(F)c4ccc5ncccc5c4)n3n2)cn1 (assay: log2 fold change, soluble protein after heating vs DMSO (PISA); higher = thermal stabilisation; K562 cells, 10 uM, 30 min; active = over 0.2 and 3.5 SD of the protein, either way, in both replicates (recomputed)).
In short: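 Thermal stability values are relative to control samples and come from duplicates. They are expressed as log2 fold changes. For measurement, K562 cells (2×10^6 cells/mL) received 10 μM compound for 30 min, and aliquots were heated for 3 min over 48°C-58°C, pooled, and extracted at 4°C in PBS with 0.5% NP-40. Soluble protein, the supernatant after 21,000xg for 90 min, was quantified by TMTpro 16plex LC-MS/MS with equalised channel sums.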
In the case of CD151 (UniProt P48509), the log2 fold change is reported as -0.002 (inactive).
For CBX1 (UniProt P83916), the log2 fold change was 0.011 (inactive).
CHCHD2 (UniProt Q9Y6H1) was tested, and the log2 fold change was -0.02 (inactive).
With CCNK isoform 4 (UniProt O75909) the log2 fold change was -0.069 (inactive).
In the case of CBR1 (UniProt P16152), the log2 fold change is reported as -0.031 (inactive).
CASP2 (UniProt P42575) was tested, and the log2 fold change was -0.056 (inactive).
COCH (UniProt O43405) was tested, and the log2 fold change was -0.005 (inactive).
For CTBS (UniProt Q01459), the log2 fold change was 0.162 (inactive).
For CDKN2AIP (UniProt Q9NXV6), the log2 fold change was -0.012 (inactive).
For CBS (UniProt P35520), the log2 fold change was 0.035 (inactive).
With COMT (UniProt P21964) the log2 fold change was 0.031 (inactive).
For CCDC9 (UniProt Q9Y3X0), the log2 fold change was -0.05 (inactive).
With CHD4 isoform 2 (UniProt Q14839) the log2 fold change was -0.002 (inactive).
COX5A (UniProt P20674) was tested, and the log2 fold change was 0.422 (active).
In the case of CLCN3 (UniProt P51790), the log2 fold change is reported as 0.049 (inactive).
C4A (UniProt P0C0L4) was tested, and the log2 fold change was 0.052 (inactive).
For CCAR2 isoform 2 (UniProt Q8N163), the log2 fold change was 0.042 (inactive).
COPS4 (UniProt Q9BT78) was tested, and the log2 fold change was 0.003 (inactive).
With CDK16 isoform 2 (UniProt Q00536) the log2 fold change was 0.013 (inactive).
COPS3 (UniProt Q9UNS2) was tested, and the log2 fold change was 0.04 (inactive).
C4orf33 (UniProt Q8N1A6) was tested, and the log2 fold change was 0.031 (inactive).
In the case of COPS8 (UniProt Q99627), the log2 fold change is reported as 0.146 (inactive).
For CDK5RAP3 isoform 4 (UniProt Q96JB5), the log2 fold change was 0.024 (inactive).
CCZ1 (UniProt P86791) was tested, and the log2 fold change was 0.025 (inactive).
In the case of CSTF2 (UniProt P33240), the log2 fold change is reported as -0.014 (inactive).
With COX6B1 (UniProt P14854) the log2 fold change was 0.377 (active).
CNDP2 (UniProt Q96KP4) was tested, and the log2 fold change was 0.032 (inactive).
For CPQ (UniProt Q9Y646), the log2 fold change was -0.025 (inactive).
CA1 (UniProt P00915) was tested, and the log2 fold change was -0.008 (inactive).
In the case of CNN2 (UniProt Q99439), the log2 fold change is reported as 0.044 (inactive).
In the case of CSNK2A2 (UniProt P19784), the log2 fold change is reported as 0.038 (inactive).
With CNOT2 (UniProt Q9NZN8) the log2 fold change was 0.022 (inactive).
In the case of CRK (UniProt P46108), the log2 fold change is reported as 0.03 (inactive).
With CETN2 (UniProt P41208) the log2 fold change was 0.03 (inactive).
In the case of CPSF1 (UniProt Q10570), the log2 fold change is reported as -0.14 (inactive).
With CSTF3 (UniProt Q12996) the log2 fold change was -0.01 (inactive).
